Test results published in the OligoGym collection.

target: ADCYAP1; assay: pooled miR-30 sensor sort-seq; sequence = guide strand; conditions: shRNA
Also: reference of the scale not given here.

Point of comparison: TGTTTGGATAGAACACACGAGC, sensor-assay potency score (higher = more potent) -1.09. Against it:
- TTAACCCTTTGTTTATACCTCT — higher, -0.397
- ATTTGTTTCCGGTAGCGGCTGT — higher, -0.122
- TAACCCTTTGTTTATACCTCTT — higher, -0.602
- TGTCCGTGAAGATCCCGTCCGA — higher, -0.344
- TACGCCTCTTCCTCTGGCCTGA — higher, -1.02
- TAGCTGTCCGTGAAGATCCCGT — higher, -0.391
- TTACATAAATACATGTTTGGAT — higher, -0.0777
- TTTGTTTCCGGTAGCGGCTGTA — higher, -0.47
- TGCTGTGCATGATTATCCCATA — lower, -1.74
- TAGGCCTCGTTAAGGATCCCGT — higher, -0.922
- TTGTTTCCGGTAGCGGCTGTAG — higher, -0.993
- TTGTTTATACCTCTTCCCTAGG — higher, -0.956
- TAGCGGCTGTAGCTGTCCGTGA — lower, -1.1
- TCCGTGAAGATCCCGTCCGAGT — lower, -1.83
- TATCCCATAGACCAGCAGGGCC — lower, -1.32
- TTCCGGTAGCGGCTGTAGCTGT — lower, -1.35
- TTTGTTTATACCTCTTCCCTAG — higher, 0.232
- TTGGATAGAACACACGAGCGAT — higher, -0.826
- TCTTCCTCTGGCCTGATCCCGG — lower, -1.48
- TTCCTCTGGCCTGATCCCGGGG — lower, -1.18
